# Measurements published in the supplement of paper PMC8728848.
# Only a selection was taken, and the strongest signals are over-represented in it overall.
# B1: Banana lectin (Musa acuminata) (protein)
# chain: MNGAIKVGAWGGNGGSAFDMGPAYRIISVKIFSGDVVDAVDVTFTYYGKTETRHFGGSGGTPHEIVLQEGEYLVGMKGEFGNYHGVVVVGKLGFSTNKKSYGPFGNTGGTPFSLPIAAGKISGFFGRGGDFIDAIGVYLEP
# B2: ZG-16 (Homo sapiens), O60844 (protein)
# chain: IQARSSSYSGEYGSGGGKRFSHSGNQLDGPITALRVRVNTYYIVGLQVRYGKVWSDYVGGRNGDLEEIFLHPGESVIQVSGKYKWYLKKLVFVTDKGRYLSFGKDSGTSFNAVPLHPNTVLRFISGRSGSLIDAIGLHWDVYPTSCSRCSRGSDDDDKAEPRGPTIKPCPPCKCPAPNLLGGPSVFIFPPKIKDVLMISLSPIVTCVVVDVSEDDPDVQISWFVNNVEVHTAQTQTHREDYNSTLRVVSALPIQHQDWMSGKEFKCKVNNKDLPAPIERTISKPKGSVRAPQVYVLPPPEEEMTKKQVTLTCMVTDFMPEDIYVEWTNNGKTELNYKNTEPVLDSDGSYFMYSKLRVEKKNWVERNSYSCSVVHEGLHNHHTTKSFSRTPGKRTYHHHHHHARKLTR
# Legend:
# Test in all cases: glycan array binding signal (z-score within array); higher = stronger binding
# Conditions in all cases: glycan notation: IUPAC condensed, linker removed
# [1] = molecular target: Fuc(a1-2)Gal(b1-3)[Fuc(a1-4)]GlcNAc(b1-3)[Fuc(a1-3)[Gal(b1-4)]GlcNAc(b1-6)]Gal(b1-4)Glc
# How it was run: (§1)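 The binding signal is a Z-score computed within each array and averaged over linkers. Arrays of the same protein sequence at different concentrations or buffers were also averaged together. Data originate from 3228 arrays in the Consortium for Functional Glycomics database, kept only where the protein sequence was available.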
# [2] = molecular target: Fuc(a1-2)[Gal(a1-3)]Gal(b1-3)GalNAc(b1-3)Gal(a1-4)Gal(b1-4)Glc
# How it was run: as §1
# [3] = molecular target: Fuc(a1-2)[Gal(a1-3)]Gal(b1-4)GlcNAc(b1-3)GalNAc
# How it was run: as §1
# [4] = molecular target: Fuc(a1-2)[GalNAc(a1-3)]Gal(b1-3)GlcNAc(b1-3)GalNAc
# How it was run: as §1
# [5] = molecular target: Fuc(a1-3)[Gal(b1-4)]GlcNAc
# How it was run: as §1
# [6] = molecular target: Fuc(a1-3)[Gal3S(b1-4)]Glc
# How it was run: as §1
# Gal(a1-3)GalNAc = molecular target: Gal(a1-3)GalNAc
# How it was run: as §1
# Gal(a1-4)GlcNAc = molecular target: Gal(a1-4)GlcNAc
# How it was run: as §1
# [7] = molecular target: Gal(b1-3)GlcNAc(b1-3)GalNAc
# How it was run: as §1
# [8] = molecular target: Gal(b1-3)GlcNAc(b1-6)[Gal(b1-3)]GalNAc
# How it was run: as §1
# [9] = molecular target: Gal(b1-3)[Fuc(a1-4)]GlcNAc(b1-2)Man
# How it was run: as §1
# [10] = molecular target: Gal(b1-3)[Fuc(a1-4)]GlcNAc(b1-6)GalNAc
# How it was run: as §1
# [11] = molecular target: Gal(b1-4)GlcNAc(a1-6)Gal(b1-4)GlcNAc
# How it was run: as §1
# [12] = molecular target: Gal(b1-4)GlcNAc(b1-2)Man(a1-3)[Gal(b1-4)GlcNAc(b1-2)Man(a1-6)]Man(b1-4)GlcNAc(b1-4)GlcNAc
# How it was run: as §1
# [13] = molecular target: Gal(b1-4)GlcNAc(b1-2)[Gal(b1-4)GlcNAc(b1-4)]Man(a1-3)[GlcNAc(b1-4)][Gal(b1-4)GlcNAc(b1-2)[Gal(b1-4)GlcNAc(b1-6)]Man(a1-6)]Man(b1-4)GlcNAc(b1-4)GlcNAc
# How it was run: as §1
# [14] = molecular target: Gal(b1-4)GlcNAc(b1-6)[Gal(b1-3)]GalNAc
# How it was run: as §1
# [15] = molecular target: Gal3S(b1-4)[Fuc(a1-3)]GlcNAc
# How it was run: as §1
# Gal4S(b1-4)GlcNAc = molecular target: Gal4S(b1-4)GlcNAc
# How it was run: as §1
# Gal6S(b1-3)GlcNAc6S = molecular target: Gal6S(b1-3)GlcNAc6S
# How it was run: as §1
# [16] = molecular target: GlcNAc(a1-4)Gal(b1-4)GalNAc
# How it was run: as §1
# [17] = molecular target: GlcNAc(b1-3)Gal(b1-4)GlcNAc(b1-3)Gal(b1-4)GlcNAc(b1-3)Gal(b1-4)GlcNAc(b1-2)Man(a1-3)[GlcNAc(b1-3)Gal(b1-4)GlcNAc(b1-3)Gal(b1-4)GlcNAc(b1-3)Gal(b1-4)GlcNAc(b1-2)Man(a1-6)]Man(b1-4)GlcNAc(b1-4)GlcNAc
# How it was run: as §1
# [18] = molecular target: GlcNAc(b1-3)Gal(b1-4)GlcNAc(b1-3)Gal(b1-4)GlcNAc(b1-3)Gal(b1-4)GlcNAc(b1-3)Gal(b1-4)GlcNAc(b1-2)[GlcNAc(b1-3)Gal(b1-4)GlcNAc(b1-3)Gal(b1-4)GlcNAc(b1-3)Gal(b1-4)GlcNAc(b1-3)Gal(b1-4)GlcNAc(b1-6)]Man(a1-6)[GlcNAc(b1-3)Gal(b1-4)GlcNAc(b1-3)Gal(b1-4)GlcNAc(b1-3)Gal(b1-4)GlcNAc(b1-3)Gal(b1-4)GlcNAc(b1-2)Man(a1-3)]Man(b1-4)GlcNAc(b1-4)[Fuc(a1-6)]GlcNAc
# How it was run: as §1
# [19] = molecular target: Man(a1-2)Man(a1-2)Man(a1-3)Man
# How it was run: as §1
# [20] = molecular target: Man(a1-2)Man(a1-2)Man(a1-6)[Man(a1-3)]Man
# How it was run: as §1
# Man(a1-2)Man(a1-3)Man = molecular target: Man(a1-2)Man(a1-3)Man
# How it was run: as §1
# [21] = molecular target: Man(a1-2)Man(a1-3)[Man(a1-2)Man(a1-6)]Man(a1-6)[Man(a1-2)Man(a1-2)Man(a1-3)]Man
# How it was run: as §1
# [22] = molecular target: Man(a1-2)Man(a1-3)[Man(a1-2)Man(a1-6)]Man(a1-6)[Man(a1-2)Man(a1-2)Man(a1-3)]Man(b1-4)GlcNAc(b1-4)GlcNAc
# How it was run: as §1
# [23] = molecular target: Man(a1-2)Man(a1-3)[Man(a1-6)]Man(a1-6)[Man(a1-2)Man(a1-3)]Man(b1-4)GlcNAc(b1-4)GlcNAc
# How it was run: as §1
# [24] = molecular target: Man(a1-2)Man(a1-6)[Man(a1-3)]Man(a1-6)[Man(a1-2)Man(a1-2)Man(a1-3)]Man
# How it was run: as §1
# [25] = molecular target: Man(a1-2)Man(a1-6)[Man(a1-3)]Man(a1-6)[Man(a1-2)Man(a1-2)Man(a1-3)]Man(b1-4)GlcNAc(b1-4)GlcNAc
# How it was run: as §1
# [26] = molecular target: Man(a1-3)[Man(a1-6)]Man(a1-6)[Man(a1-2)Man(a1-3)]Man(b1-4)GlcNAc(b1-4)GlcNAc
# How it was run: as §1
# [27] = molecular target: Man(a1-3)[Man(a1-6)]Man(a1-6)[Man(a1-3)]Man(b1-4)GlcNAc(b1-4)GlcNAc
# How it was run: as §1
# [28] = molecular target: Man(a1-3)[Man(a1-6)]Man(b1-4)GlcNAc(b1-4)GlcNAc
# How it was run: as §1
# Man(a1-6)Man = molecular target: Man(a1-6)Man
# How it was run: as §1
# [29] = molecular target: Neu5Ac(a2-3)Gal(b1-4)GlcNAc(b1-2)Man(a1-3)[GlcNAc(b1-4)][Neu5Ac(a2-3)Gal(b1-4)GlcNAc(b1-2)Man(a1-6)]Man(b1-4)GlcNAc(b1-4)GlcNAc
# How it was run: as §1
# [30] = molecular target: Neu5Ac(a2-3)Gal(b1-4)GlcNAc(b1-3)Gal(b1-4)[Fuc(a1-3)]GlcNAc
# How it was run: as §1
# [31] = molecular target: Neu5Ac(a2-3)Gal(b1-4)GlcNAc(b1-6)[Neu5Ac(a2-3)Gal(b1-3)]GalNAc
# How it was run: as §1
# [32] = molecular target: Neu5Ac(a2-3)[GalNAc(b1-4)]Gal(b1-4)Glc
# How it was run: as §1
# [33] = molecular target: Neu5Ac(a2-6)Gal(b1-4)GlcNAc(b1-2)Man(a1-3)[Gal(b1-4)GlcNAc(b1-2)Man(a1-6)]Man(b1-4)GlcNAc(b1-4)GlcNAc
# How it was run: as §1
# [34] = molecular target: Neu5Ac(a2-6)Gal(b1-4)GlcNAc(b1-2)Man(a1-3)[GlcNAc(b1-2)Man(a1-6)]Man(b1-4)GlcNAc(b1-4)GlcNAc
# How it was run: as §1
# [35] = molecular target: Neu5Ac(a2-6)Gal(b1-4)GlcNAc(b1-3)Gal(b1-3)GlcNAc
# How it was run: as §1
# Neu5Ac(a2-6)GalNAc = molecular target: Neu5Ac(a2-6)GalNAc
# How it was run: as §1
# [36] = molecular target: Neu5Ac(a2-6)GlcNAc(b1-4)GlcNAc(b1-4)GlcNAc
# How it was run: as §1
# [37] = molecular target: Neu5Gc(a2-3)Gal(b1-4)[Fuc(a1-3)]GlcNAc
# How it was run: as §1
binder,measurement,setting,value
B1,glycan array binding signal (z-score),[1],-0.195
same,glycan array binding signal (z-score),[2],-0.195
same,glycan array binding signal (z-score),[3],-0.195
same,glycan array binding signal (z-score),[4],-0.188
same,glycan array binding signal (z-score),[5],-0.193
same,glycan array binding signal (z-score),[6],-0.192
same,glycan array binding signal (z-score),Gal(a1-3)GalNAc,-0.194
same,glycan array binding signal (z-score),Gal(a1-4)GlcNAc,-0.194
same,glycan array binding signal (z-score),[7],-0.195
same,glycan array binding signal (z-score),[8],-0.173
same,glycan array binding signal (z-score),[9],-0.19
same,glycan array binding signal (z-score),[10],-0.19
same,glycan array binding signal (z-score),[11],-0.196
same,glycan array binding signal (z-score),[12],-0.161
same,glycan array binding signal (z-score),[13],-0.197
same,glycan array binding signal (z-score),[14],-0.193
same,glycan array binding signal (z-score),[15],-0.19
same,glycan array binding signal (z-score),Gal4S(b1-4)GlcNAc,-0.195
same,glycan array binding signal (z-score),Gal6S(b1-3)GlcNAc6S,-0.195
same,glycan array binding signal (z-score),[16],-0.174
same,glycan array binding signal (z-score),[17],-0.179
same,glycan array binding signal (z-score),[18],-0.139
same,glycan array binding signal (z-score),[19],3.39
same,glycan array binding signal (z-score),[20],8.43
same,glycan array binding signal (z-score),Man(a1-2)Man(a1-3)Man,5.44
same,glycan array binding signal (z-score),[21],7.92
same,glycan array binding signal (z-score),[22],3.85
same,glycan array binding signal (z-score),[23],6.18
same,glycan array binding signal (z-score),[24],6.72
same,glycan array binding signal (z-score),[25],7.63
same,glycan array binding signal (z-score),[26],5.95
same,glycan array binding signal (z-score),[27],3.55
same,glycan array binding signal (z-score),[28],7.64
same,glycan array binding signal (z-score),Man(a1-6)Man,-0.076
same,glycan array binding signal (z-score),[29],-0.191
same,glycan array binding signal (z-score),[30],-0.195
same,glycan array binding signal (z-score),[31],-0.194
same,glycan array binding signal (z-score),[32],-0.193
same,glycan array binding signal (z-score),[33],-0.142
same,glycan array binding signal (z-score),[34],-0.102
same,glycan array binding signal (z-score),[35],-0.194
same,glycan array binding signal (z-score),Neu5Ac(a2-6)GalNAc,-0.192
same,glycan array binding signal (z-score),[36],-0.194
B2,glycan array binding signal (z-score),[37],-0.11
